Holding throughout (test): PBM binding z-score (relative to random genomic background probes); higher = stronger binding; sequences stand for … in GC…GCGATTGACAGCGTAGAATGAAGG
Assay [1] has as its system PPARg:RXRa DBDmut IVT, anti-RXR (DBD mutation: RXRa K156A/R161A, NR concentration 270 nM, RXRa partner concentration 90 nM). The gist of the method: (§1)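 Random background probes are the reference for binding z-scores. These scores derive from regression-normalized fluorescence on custom Agilent 4×180K protein-binding microarrays incubated 1 h with ligand-free nuclear receptor dimers. Binding was detected with antibodies against each partner (one per run).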

In assay [2] the test system is PPARg:RXRa IVT, anti-PPARg (NR concentration 270 nM, RXRa partner concentration 90 nM). In a few lines: as §1
Assay [3] has as its system PPARg DBDmut:RXRa IVT, anti-PPARg (DBD mutation: PPARg1 K132A/R137A, NR concentration 270 nM, RXRa partner concentration 90 nM). The gist of the method:
as §1

In assay [4] the test system is PPARg DBDmut IVT, anti-PPARg (DBD mutation: PPARg1 K132A/R137A, NR concentration 270 nM). In a few lines:
as §1

Assay [5] has as its system PPARg homodimer (NR concentration 180 nM). In a few lines:
as §1

In assay [6] the test system is PXR:RXRa (NR concentration 270 nM, RXRa partner concentration 90 nM). The gist of the method:
as §1

Assay [7] deals with PXR homodimer (NR concentration 270 nM). In a few lines:
as §1

Assay [8] has as its system RARa:RXR (NR concentration 270 nM, RXRa partner concentration 90 nM). In a few lines: as §1
Assay [9] has as its system RARa homodimer (NR concentration 270 nM). The gist of the method: as §1
The test system of assay [10] is RARb:RXRa (NR concentration 270 nM, RXRa partner concentration 90 nM). The gist of the method: as §1
In assay [11] the test system is RARb homodimer (NR concentration 270 nM). In a few lines:
as §1

In assay [12] the test system is RARg:RXRa (NR concentration 270 nM, RXRa partner concentration 90 nM). In a few lines: as §1
Assay [13] concerns RARg homodimer (NR concentration 270 nM). The gist of the method:
as §1

For assay [14], the system named is RXRa DBDmut IVT, anti-RXR (DBD mutation: RXRa K156A/R161A, NR concentration 90 nM). The gist of the method:
as §1

The subject of assay [15] is RXRa homodimer (NR concentration 180 nM). In a few lines:
as §1

The test system of assay [16] is THRa:RXRa (NR concentration 90 nM, RXRa partner concentration 90 nM). The gist of the method: as §1
The subject of assay [17] is THRa homodimer (NR concentration 90 nM). The gist of the method: as §1
The test system of assay [18] is VDR homodimer (NR concentration 270 nM). The gist of the method:
as §1

As to CCTGCTAGGTCAATGGCCAGCTAAAGCAGCTCGC, the PBM binding z-score in assay [1] was 4.15; in assay [2] it was 3.04; in assay [3], -1.08; in assay [4] it was -1.25; in assay [5], 0.733; in [6] it was 0.566. In addition, the PBM binding z-score in assay [7] is -0.775; in assay [8], 1.31; in assay [9], -0.563; in [10] it was 3.73; in assay [11], 2.64; in assay [12], 3.43. Further, the PBM binding z-score in assay [13] is 3.65; in assay [14], 1.05; in [15], 1.79; in assay [16], 1.98; in [17] it was 0.178; in [18], -0.525.
In the case of ACTAGCAGGCCAAGGGTCACTCAAGATTAGTCCG, the PBM binding z-score in [1] is 0.983; in [2], 4.06; in assay [3], -0.0619; in [4], -0.0525; in assay [5], 2.65; in assay [6], 3.21. Further, the PBM binding z-score in assay [7] is -0.112; in assay [8], 3.84; in assay [9], 0.215; in assay [10], 3.41; in [11], 3.86; in assay [12], 4.17. The PBM binding z-score was 3.74 in assay [13]; 0.678 in assay [14]; 3.93 in assay [15]; 2.65 in assay [16]; 0.199 in assay [17]; 1.29 in assay [18].
As for GCGACTGGGGCATCAGCAGGTTACCATGACTTAA, the PBM binding z-score in assay [1] is 3.94; in assay [2], 2.97; in assay [3], -0.844; in [4] it was -0.497; in assay [5], -0.0201; in [6] it was -0.489. The PBM binding z-score in assay [7] is -0.454; in assay [8], -0.00016; in assay [9] it was -0.803; in [10], 0.805; in [11] it was 0.92; in [12], 0.761. Besides, the PBM binding z-score in assay [13] was 0.815; in assay [14], -0.0631; in [15] it was 0.124; in [16], 0.654; in [17], 0.00537; in assay [18], -0.549.
For the sequence AATACTGGGTCATCGTAGGCCAGAGTACGCACAG, the PBM binding z-score was 6.46 in assay [1]; 6.97 in assay [2]; 1.65 in [3]; 2.15 in assay [4]; 1.67 in [5]; 2.44 in assay [6]. Besides, the PBM binding z-score amounted to 0.428 in [7]; 2.35 in assay [8]; 0.903 in [9]; 3.49 in assay [10]; 3.24 in [11]; 3.52 in assay [12]. Further, the PBM binding z-score amounted to 3.91 in assay [13]; 0.934 in [14]; 3.11 in assay [15]; 3.85 in [16]; 0.749 in assay [17]; 1 in assay [18].
Take TCGGACAGGTGAAGGTAACTCAGGTACGCAGTCG: the PBM binding z-score was 2.03 in assay [1]; 1.01 in assay [2]; -0.211 in assay [3]; -0.574 in assay [4]; 0.536 in [5]; 0.407 in [6]. The PBM binding z-score came to 0.228 in [7]; 0.44 in [8]; 0.257 in [9]; 1.45 in assay [10]; 1.08 in [11]; 0.664 in assay [12]. In addition, the PBM binding z-score in assay [13] came to 1.17; in assay [14] it was 0.768; in assay [15], 0.653; in [16] it was 1.33; in assay [17], 0.486; in assay [18], 0.395.
Take ATATGTAAGTTATCGGGTCATTCAGTTTGCGCAT: the PBM binding z-score is 2.89 in [1]; 3.27 in assay [2]; 1.57 in assay [3]; 1.8 in assay [4]; 1.64 in [5]; 3.39 in assay [6]. In addition, the PBM binding z-score in assay [7] is 6.97; in [8], 2.93; in assay [9], 1.29; in assay [10] it was 2.05; in assay [11], 2.48; in [12] it was 2.12. Further, the PBM binding z-score came out at 1.48 in assay [13]; 1.61 in [14]; 2.59 in assay [15]; 3.24 in assay [16]; 2.84 in assay [17]; 3.74 in assay [18].
As for AGTCAAAGTTCACTAGGTAACGTGAGATTCAGCT, the PBM binding z-score stood at 2.52 in assay [1]; 4.98 in assay [2]; 1.48 in assay [3]; 1.01 in assay [4]; 2.06 in [5]; 3.61 in [6]. Moreover, the PBM binding z-score in assay [7] turned out to be 1.97; in assay [8], 2.87; in assay [9], 0.41; in [10], 4.72; in assay [11], 3.59; in assay [12], 4.82. For the same sequence, the PBM binding z-score turned out to be 5.55 in [13]; 3.83 in assay [14]; 3.61 in assay [15]; 1.87 in [16]; 0.0345 in assay [17]; 3.17 in [18].
Regarding CGTCAAAGTTCAACTAAGCTAACGTAAAGCACGC, the PBM binding z-score stood at 0.667 in assay [1]; 1.69 in assay [2]; 1.11 in [3]; 1.29 in [4]; 3.28 in assay [5]; 4.69 in [6]. Further, the PBM binding z-score turned out to be 4.44 in assay [7]; 3.82 in assay [8]; 2.34 in assay [9]; 5.31 in assay [10]; 4.31 in assay [11]; 5.83 in assay [12]. Moreover, the PBM binding z-score in assay [13] came to 6.59; in [14], 4.75; in assay [15], 5.2; in assay [16], 2.48; in assay [17], 0.187; in assay [18], 3.66.

Source of the values: the supplement of paper PMC6555819.
